# Experimental data from ChEMBL document CHEMBL1201862, “PubChem BioAssay data set” (2004).
# Among all 400,000 compounds or so, about 2,100 (0.53%) were called active. Not shown: some 14% with an inconclusive outcome. The rule behind the calls is not given here. The sample as a whole holds a higher share of actives than the screen did.
# Target: Ataxin-2 (Homo sapiens) (UniProt Q99700)
# Assay: qHTS for Inhibitors of ATXN expression.
# Type: functional
# Chain of Ataxin-2 (Homo sapiens) (Q99700 whole entry): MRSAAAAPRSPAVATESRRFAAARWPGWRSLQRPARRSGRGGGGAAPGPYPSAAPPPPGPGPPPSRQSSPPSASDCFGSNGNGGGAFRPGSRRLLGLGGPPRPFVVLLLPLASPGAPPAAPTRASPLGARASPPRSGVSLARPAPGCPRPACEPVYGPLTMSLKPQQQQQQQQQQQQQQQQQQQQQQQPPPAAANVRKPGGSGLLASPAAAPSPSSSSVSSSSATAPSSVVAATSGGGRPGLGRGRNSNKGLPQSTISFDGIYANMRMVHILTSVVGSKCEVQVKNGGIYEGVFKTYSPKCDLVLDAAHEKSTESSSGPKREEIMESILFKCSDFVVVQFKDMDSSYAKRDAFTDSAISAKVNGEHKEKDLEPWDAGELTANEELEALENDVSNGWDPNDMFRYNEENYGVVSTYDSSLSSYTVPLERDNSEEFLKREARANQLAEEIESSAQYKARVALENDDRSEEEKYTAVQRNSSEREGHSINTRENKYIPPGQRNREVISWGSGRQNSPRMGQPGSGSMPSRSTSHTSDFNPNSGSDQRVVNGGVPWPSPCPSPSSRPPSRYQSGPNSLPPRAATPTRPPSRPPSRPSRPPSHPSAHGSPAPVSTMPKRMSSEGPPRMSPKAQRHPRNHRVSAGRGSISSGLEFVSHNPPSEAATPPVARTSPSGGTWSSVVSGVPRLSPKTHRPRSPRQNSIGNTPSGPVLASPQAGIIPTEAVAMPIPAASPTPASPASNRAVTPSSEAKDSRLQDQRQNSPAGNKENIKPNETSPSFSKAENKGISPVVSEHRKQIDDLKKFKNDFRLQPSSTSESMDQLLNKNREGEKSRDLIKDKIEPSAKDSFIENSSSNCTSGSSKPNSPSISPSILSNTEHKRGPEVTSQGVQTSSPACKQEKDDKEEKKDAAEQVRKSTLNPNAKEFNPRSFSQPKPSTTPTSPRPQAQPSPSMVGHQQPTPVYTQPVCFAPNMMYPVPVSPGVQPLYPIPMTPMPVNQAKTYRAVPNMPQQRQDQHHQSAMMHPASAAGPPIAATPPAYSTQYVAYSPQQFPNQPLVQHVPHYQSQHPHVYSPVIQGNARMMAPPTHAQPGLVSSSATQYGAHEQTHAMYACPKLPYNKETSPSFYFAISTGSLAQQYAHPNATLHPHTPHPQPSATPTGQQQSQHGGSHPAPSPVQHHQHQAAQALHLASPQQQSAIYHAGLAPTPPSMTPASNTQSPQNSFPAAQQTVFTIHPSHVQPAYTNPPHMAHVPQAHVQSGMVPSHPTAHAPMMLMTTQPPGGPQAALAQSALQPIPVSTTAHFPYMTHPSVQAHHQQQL
row,Structure (SMILES),Potency
1,COC(=O)c1scc(C)c1NC(=O)CSc1ccc(Cl)cc1,inactive
2,CC(C)CC(N)c1csc(NC(=O)Nc2ccccc2Cc2ccccc2)n1 (stereo unspecified),22.4 µM (active)
3,CCOC(=O)N1CCN(C(=O)C2CCN(C(=O)c3ccccc3C)CC2)CC1,35.5 µM (active)
4,CCN(CC)C(=O)COC(=O)c1cc(-c2ccco2)nc2ccccc12,inactive
5,CC(C)N(CCNCc1nnc(-c2ccccc2)o1)C(C)C,inactive
6,CC(=O)Nc1nc2n(n1)C(c1ccc(F)cc1)C=C(c1ccc(Cl)cc1)N2 (stereo unspecified),inactive
7,CCOC(=O)C1CCN(C(c2ccc(OC)c(OC)c2)c2sc3nc(C)nn3c2O)CC1 (stereo unspecified),inactive
8,CCN1C(=O)c2ccc(C(=O)Nc3cccc(C(=O)O)c3)cc2C1=O,inactive
9,O=C(CCn1cnc2onc(-c3ccc(F)cc3)c2c1=O)Nc1cccc(C(F)(F)F)c1,20 µM (active)
10,CC(=O)Oc1ccc2c(c1)Oc1cc(OC(C)=O)ccc1C21OC(=O)c2ccccc21,inactive
11,COc1ccc(-n2c(-c3cccc(OC)c3)nc(=S)c3c2CCCC3)cc1,25.1 µM (active)
12,Cc1cc(NC(=O)CSc2nc3c(C)cccc3cc2C#N)no1,inactive
13,CC(C)(C)c1cc(CP(=O)(c2ccccc2)c2ccccc2)cc(C(C)(C)C)c1O,inactive
14,CC(C)CN(CC(C)C)S(=O)(=O)c1ccc(C(=O)Nc2sc3c(c2C(N)=O)CC(C)(C)NC3(C)C)cc1,inactive
15,O=C(C1=NN(c2ccccc2)C2C(=O)N(c3cccc(Cl)c3)C(=O)C12)c1ccccc1 (stereo unspecified),inactive
16,Cn1nnnc1SCc1cccc2ccccc12,inactive
17,COc1ccc(CN2CCCC(N3CCN(c4cccc(Cl)c4)CC3)C2)cc1OC (stereo unspecified),inactive
18,COc1cccc(NC(=O)CSc2c3c(nc4ccccc24)CCCC3)c1,35.5 µM (active)
19,CCCCn1c(=N)n(CC(=O)c2ccc(Br)s2)c2ccccc21,39.8 µM (active)
20,Cc1ccc(S(=O)(=O)NN2C(=O)c3ccccc3NC2c2ccccc2)cc1 (stereo unspecified),35.5 µM (active)
21,CCC(C)N(CC(=O)Nc1cccc(C)c1C)C(=O)CCl (stereo unspecified),7.52 µM (active)
22,O=C(Oc1cccc(C(=S)N2CCCCC2)c1)c1ccccc1,inactive
23,Cc1cc(C)cc(OCC(=O)NC2CCCc3ccccc32)c1 (stereo unspecified),inactive
24,O=C(CSc1ncccn1)N/N=C/c1ccccc1[N+](=O)[O-],inactive
25,CSCCC(=O)N(C)CC1CCCN(CCc2cccc(C(F)(F)F)c2)C1 (stereo unspecified),inactive
26,COc1cc2c(cc1OC)C(c1ccccc1Cl)N(C)CC2 (stereo unspecified),inactive

row,Structure (SMILES),Potency
1,COc1cccc2c1C(=O)c1c(O)c3c(c(O)c1C2=O)C[C@](O)(C(C)=O)C[C@H]3O[C@@H]1C[C@H](N)[C@H](O)[C@H](C)O1,1 µM (active)
2,Fc1ccc(Br)cc1C1C=C(c2cccnc2)Nc2ncnn21 (stereo unspecified),inactive
3,O=C1CN2CCC1C/C2=C\c1ccnc2c(Cl)cccc12 (stereo unspecified),inactive
4,CCC1C/C(=C\c2cccnc2)C(=O)/C(=C/c2cccnc2)C1 (stereo unspecified),14.1 µM (active)
5,Cc1c(Cc2ccccc2)sc(/N=C/c2ccc3ccccc3c2)c1C(N)=O,inactive
6,COc1cccc2sc(N(CCCN(C)C)C(=O)CCS(=O)(=O)c3ccccc3)nc12,20 µM (active)
7,Cn1cc(CN2CCc3c([nH]c4ccccc34)C2C2CCCCC2)cn1 (stereo unspecified),inactive
8,CC1CN(C(S)=Nc2ccc(Cl)cc2)CC(C)O1 (stereo unspecified),inactive
9,Cc1ccc(C(=O)N/C(=C/c2ccc(-c3ccc([N+](=O)[O-])cc3)o2)C(=O)NCCCN(C)C)cc1,inactive
10,C/C(CCCO)=N/Nc1ccc([N+](=O)[O-])cc1[N+](=O)[O-],inactive
11,COc1ccc2cc(-c3nc(Cl)c4c5c(sc4n3)CCCC5)c(=O)oc2c1,inactive
12,CC(C)OC(=O)c1ccc(NCc2cc(O)ccc2O)cc1Cl,20 µM (active)
13,Cc1nc(C)c(C(=O)N2CCCC(C(=O)c3ccc4ccccc4c3)C2)s1 (stereo unspecified),28.2 µM (active)
14,O=C(N/C(=C/c1ccccc1Cl)C(=O)N1CCCC1)c1ccccc1,inactive
15,Cc1c(O[C@@H]2O[C@H](CO)[C@@H](O)[C@H](O)[C@H]2O)ccc2c1oc(=O)c1ccccc12,inactive
16,CCc1ccc(NC(=O)CCNS(=O)(=O)c2cccs2)cc1,inactive
17,CC(=O)c1ccc(NC(=O)COC(=O)Cc2ccsc2)cc1,inactive
18,Cc1ccc(S(=O)(=O)/N=c2\ccc(Cl)cn2C(F)F)cc1,inactive
19,O=C(NC1CCC(O)CC1)c1cc(-c2ccco2)nc2ccccc12 (stereo unspecified),inactive
20,Cc1ccc(Nc2nc(Cl)c(C=O)s2)cc1Cl,inactive
21,Cc1ccc(-c2cn3nc(C)c(C)nc3n2)cc1,inactive
22,Cn1c(=O)n(Cc2ccc(Br)cc2)c2ccccc21,inactive
23,CN(CC(=O)Nc1ccccc1Cl)C1CCS(=O)(=O)C1 (stereo unspecified),inactive
24,O=C(NCc1cccc(F)c1)c1cccc2c1C(=O)c1ccc(N3CCC(Cc4ccccc4)CC3)cc1S2(=O)=O,inactive
25,COCCNc1oc(/C=C/c2ccccc2)nc1C#N,inactive
26,Nc1c(C(=O)NCCN2CCOCC2)c2nc3ccccc3nc2n1-c1cccc(F)c1,inactive

row,Structure (SMILES),Potency
1,Cc1ccc(CNC(=O)c2sc3nc(-c4ccc(F)cc4)ccc3c2N)cc1,inactive
2,Cc1cccc(-n2cc(CNCCc3nc(C)cc(C)n3)c(-c3cccc(F)c3)n2)c1,31.6 µM (active)
3,COc1cc(/C=C/C(=O)c2ccc(C)cc2)ccc1OCC#N,39.8 µM (active)
4,O=C1CS/C(=N/N=C/c2ccccc2)N1Cc1ccco1,inactive
5,COc1cccc(/C=C/c2nc(C#N)c(N3CCCCCC3)o2)c1,inactive
6,COc1cc(N(C(C)=O)c2ccc(O)cc2)c2ncccc2c1,inactive
7,COc1ccc(OC)c(N/C=C/C(=O)c2ccc(OC)c(OC)c2)c1,inactive
8,CC1(C)CC(=O)C2=C(C1)c1c(ccc3ccccc13)NC2c1ccc(C(=O)O)cc1 (stereo unspecified),inactive
9,CCCCCC(=O)Nc1ncc2c(n1)CC(c1cccs1)CC2=O (stereo unspecified),inactive
10,Cc1ccccc1NC(=O)c1nn(C)c(C(=O)Nc2ccccc2C)c1[N+](=O)[O-],inactive
11,CC(C)(C)c1ccc(OCC(=O)Nc2ccc3c4c(cccc24)C(=O)NC3=O)cc1,inactive
12,C=CCn1c(C)c(C(C)=O)cc(NC(=O)c2ccccc2)c1=O,inactive
13,CCS(=O)(=O)c1ccc(N=Nc2ccc(O)c3ncccc23)c(OC)c1,25.1 µM (active)
14,O=C(CN(Cc1ccc(F)cc1)C(=O)CCC(=O)Nc1nccs1)NCc1ccccc1,inactive
15,Cc1c(N=C2N=C(NC(=O)Nc3ccc(Cl)cc3)c3ccccc32)c(=O)n(-c2ccccc2)n1C,inactive
16,CCCn1nc(NC(=O)CC)c2cc3cccc(C)c3nc21,inactive
17,Cc1cc(NC(=S)NC(=O)c2ccccc2)ccc1-c1cc2ccccc2oc1=O,17.8 µM (active)
18,CCN(C(=O)COC(=O)c1ccc(OC)c(S(=O)(=O)N(C)Cc2ccccc2)c1)C1CCS(=O)(=O)C1 (stereo unspecified),inactive
19,O=C(CN(C(=O)CCC(=O)Nc1nccs1)c1ccccc1F)NCc1ccc(F)cc1,inactive
20,COc1cc(N=Nc2cccc(S(N)(=O)=O)c2)c2ccccc2c1N,35.5 µM (active)
21,O=C(/C(=C\c1ccccc1)c1nc2ccccc2[nH]1)c1ccc(Cl)cc1,15.8 µM (active)
22,O=[N+]([O-])c1ccc(/C=[N+](\[O-])[C@@H]2CCCC[C@@H]2/[N+]([O-])=C/c2ccc([N+](=O)[O-])o2)o1,42.3 µM (active)
23,CCN1CCN(c2cc(C)c3cc(NC(=O)c4cccc(OC)c4)ccc3n2)CC1,inactive
24,Cc1ccc2c(c1)-c1c(cnn1CC(=O)N(Cc1ccco1)C1CCCCC1)CO2,37.7 µM (active)
25,O=C(CCS(=O)(=O)c1ccccc1)Nc1nc2c(s1)COc1ccccc1-2,33.6 µM (active)
26,CCN(CC)c1ccc(-c2nc3cnccn3c2NC2CCCC2)cc1,inactive

row,Structure (SMILES),Potency
1,O=C(CSc1ccc2ccccc2c1)NCCc1ccc(O)c(O)c1,inactive
2,CCOc1ccc(Nc2nc3c(S(=O)(=O)c4cccc(Cl)c4)nnn3c3ccsc23)cc1,inactive
3,CC(C)c1ccc2nc3sc(C(=O)N4CCc5ccccc5C4)c(N)c3cc2c1,inactive
4,O=C(Cn1nnc2ccccc2c1=O)Nc1ccc(S(=O)(=O)N2CCOCC2)cc1,inactive
5,COc1cc2c(cc1OC)CN(C(=O)CSc1ccc(F)cc1)CC2,inactive
6,COc1ccc(-c2c(C(F)(F)F)nn3c(O)cc(-c4ccccc4)nc23)cc1,inactive
7,c1cncc(-c2nnc(-c3cccnc3)nn2)c1,35.5 µM (active)
8,O=C(CSc1nnc(-c2cccc(Br)c2)o1)N1CCNC1=O,inactive
9,COc1ccc(-c2cc(CNC(=O)CCl)on2)cc1,15.8 µM (active)
10,COCCCn1c(=N)c(C(=O)NCC2CCCO2)cc2c(=O)n3cccc(C)c3nc21 (stereo unspecified),inactive
11,O=C1[C@H](Cc2ccccc2)NCC=CC[C@@H](c2ccc(Cl)cc2)N1Cc1ccc(Cl)cc1,28.2 µM (active)
12,COc1cc(CO)c(Br)cc1OCC(N)=O,inactive
13,CCCc1nc2ccc(C(=O)OC)cn2c1Cc1ccccc1C(F)(F)F,39.8 µM (active)
14,C=CCOc1c(Br)cc(CNCCCN2CCOCC2)cc1OC,inactive
15,COc1ccc(Nc2cc(C(=O)NCCCN(C)Cc3ccccc3)c3ccccc3n2)c(OC)c1,14.1 µM (active)
16,CCCOc1ccc(C2C(C(=O)OC)=CN(CCOC)C=C2C(=O)OC)cc1,inactive
17,O=C(NCc1ccc2c(c1)OCO2)c1cccnc1Cl,inactive
18,O=C(N/N=C/c1sc(=O)n(Cc2ccc(Br)cc2)c1Cl)c1ccco1,20 µM (active)
19,CCOc1ccc(N(C)S(=O)(=O)c2ccc3ncc(C(=O)NCC(OC)OC)c(O)c3c2)cc1,inactive
20,CCCCN1C=C(C(=O)OC)C(c2ccccc2Cl)C(C(=O)OC)=C1,inactive
21,COCc1c(C(=O)N/N=C/c2c[nH]c3ccccc23)nnn1-c1nonc1N,inactive
22,Cc1oc(CC(C)C)cc1C(=O)NCCCC(=O)O,inactive
23,Cc1sc2ncn(CC(=O)NCC3COc4ccccc4O3)c(=O)c2c1S(=O)(=O)N1CCCCC1 (stereo unspecified),inactive
